# This excerpt belongs to a sample that is enriched for hits.
# BL2 CD40 inh: CD40 pathway inhibition in BL2 cells; inhibition, % at 10 µM; BL2 NF-kB luciferase reporter, CD40L-induced, 4 h; AID 1053188; 0.94% of 83,000 active;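 active = mean inhibition of at least 50% with a set share of replicates also reaching that level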;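 note: 0% = neutral control wells and 100% = IKK inhibitor VII at 50 µM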
# Numbers without * were called inactive; [ ] = dose if it differs, or a comment.
SMILES,BL2 CD40 inh
COc1ccc2c3c(n(C)c2c1)[C@H](CO)N(C(=O)Nc1ccc(F)cc1)CC31CCN(C(=O)Nc2c(C)noc2C)CC1,19[25 µM]
O=C(COC(=O)c1ccco1)Nc1ccc2c(c1)OCCO2,-65
CO[C@H]1CN(C)C(=O)c2ccc(NC(=O)C3CC3)cc2OC[C@H](C)N(C(C)=O)C[C@@H]1C,-4[25 µM]
Cn1cnc(CCNC(=O)C[C@@H]2CC[C@@H]3[C@H](COC[C@@H](O)CN3C(=O)Nc3ccc(C(F)(F)F)cc3)O2)c1,52*[25 µM]
CO[C@H]1CN(C)C(=O)c2cc(NC(=O)C3CCC3)ccc2OC[C@@H](C)N(Cc2ccc(F)cc2)C[C@H]1C,1
CCC(=O)N1C[C@@H](O)COC[C@@H]2O[C@H](CC(=O)NCc3ccc(Oc4ccccc4)cc3)CC[C@H]21,3[25 µM]
COC(=O)c1cc(=O)c2ccc(OC)cc2o1,-4
COc1ccc(NC(=O)Nc2ccc3c(c2)[C@@H]2C[C@H](CC(=O)N4CCN(C)CC4)O[C@@H](CO)[C@@H]2O3)cc1,-3[25 µM]
CN1c2ccc(-c3cccc(F)c3)cc2[C@@H]2[C@@H](CCN2C(=O)C2CC2)[C@H]1CO,-97
CCCNC(=O)[C@H]1[C@H](CO)[C@H]2Cn3c(ccc(-c4cccc(C(=O)N(C)C)c4)c3=O)[C@@H]1N2,8[25 µM]
C[C@H](CO)N1C[C@H](C)[C@@H](CN(C)Cc2cccc(C(F)(F)F)c2)OCc2ccccc2-c2ccccc2C1=O,-11[25 µM]
CNC[C@H]1Oc2ccc(N(S(C)(=O)=O)S(C)(=O)=O)cc2C(=O)N(C)C[C@@H]1C,-1
C[C@]12CCC3C(CC=C4C[C@@H](O)CC[C@@]43C)C1CCC2[C@]1(C)CCC(=O)O1 (some centres not stated),-7
C[C@@H]1C(=O)N[C@@H](c2ccc3c(c2)OCO3)CC=CC[C@H](C)Oc2ccccc2C(=O)N1C (mixture of isomers),1[25 µM]
C[C@@H]1CCCCO[C@@H](CN(C)CC2CCCCC2)[C@@H](C)CN([C@@H](C)CO)C(=O)c2cc(NC(=O)Nc3ccc(C(F)(F)F)cc3)ccc2O1,97*[25 µM]
CCOC(=O)C1=C(C)NC(C)=C(C(=O)OC)C1c1cccc([N+](=O)[O-])c1 (configuration not stated),-28
C[C@H]1CN([C@@H](C)CO)C(=O)Cc2cc(NS(=O)(=O)c3ccc(F)cc3)ccc2O[C@@H]1CN(C)Cc1ccncc1,3[25 µM]
CN(C)C(=O)[C@@H]1[C@@H](CO)[C@@H]2Cn3c(ccc(-c4cncnc4)c3=O)[C@H]1N2C(=O)NC1CCCC1,-3[25 µM]
O=C(NC1CCCC1)N1CC(=O)N2[C@@H](CO)[C@H](c3ccc(-c4cccc(F)c4)cc3)[C@@H]2C1,3
COc1ccc2[nH]c(=O)c(CN(Cc3cccs3)S(=O)(=O)c3cccc4nsnc34)cc2c1,55*
COc1ccc(C#Cc2ccc3c(c2)[C@H]2[C@H](CCN2Cc2ccncc2)[C@H](CO)N3)cc1,-43[25 µM]
CN(C)CCCN1c2ccccc2Sc2ccc(Cl)cc21,-40
O=C(C[C@H]1C[C@@H]2c3cc(NC(=O)NC4CCCCC4)ccc3O[C@@H]2[C@H](CO)O1)NC1CCCC1,1
O=C(NCCc1ccccc1)c1cccc(N2CCCC2=O)c1,71*
C[C@H]1CN([C@@H](C)CO)C(=O)c2ccccc2-c2ccccc2CO[C@@H]1CN(C)C(=O)c1ccccc1,-5
SMILES,BL2 CD40 inh
CN1C[C@@H]2[C@H](c3ccccc31)[C@H](CO)N2C(=O)Nc1ccccc1Cl,13[25 µM]
Cn1nc(-c2ccc(Cl)cc2)nc2c(=O)n(C)c(=O)nc1-2,84*
Clc1nc(CN2CCCCC2)nc2sc3c(c12)CCCC3,55*
N#C[C@@H]1[C@H](c2ccc(C3=CCCCC3)cc2)[C@H](CO)N1S(=O)(=O)c1cccc(F)c1,-29
CNC(=O)c1cc2c(s1)CCCCCC2,5
Cc1sc2nc(-c3ccco3)oc(=O)c2c1C,-31
O=C(CN1CCCC1)N1c2ccccc2C=Cc2ccccc21,11
C[C@@H]1CN([C@H](C)CO)C(=O)c2c(c3ccccc3n2C)-c2ccccc2CO[C@@H]1CN(C)Cc1cccc(C(F)(F)F)c1,37[25 µM]
Cc1nn2c(NCc3cccnc3)c3c(nc2c1-c1ccccc1)CCC3,13
CCOC(=O)c1c(C)[nH]c(C)c1C(=O)COC(=O)CNC(=O)C1CCCCC1,1

# Assay outcomes (PubChem BioAssay)
